The record followed here is ChEMBL document CHEMBL1157539, “Thousands of chemical starting points for antimalarial lead identification” (Nature, 2010).

As usually defined, the Inhibition is how much of the control response was suppressed. A high value points to a strong effect.

Holding throughout (assay type): functional
In test [1] the test system is Plasmodium falciparum. Put plainly: GSK_TCMDC: Inhibition of Plasmodium falciparum 3D7 in whole red blood cells, using parasite LDH activity as an index of growth. Test compounds present at 2uM.
For test [2], the system named is Plasmodium falciparum. Put plainly: GSK_TCMDC: Inhibition of Plasmodium falciparum Dd2 in whole red blood cells, using parasite LDH activity as an index of growth. Test compounds present at 2uM.
The subject of test [3] is HepG2. Put plainly: GSK_TCMDC: Percent inhibition of human HepG2 cell line. Test compounds present at 10uM.

As for `CCN(CCCN1CCCCC1)c1cc(C)nc(Nc2cc(Cl)cc(Cl)c2)n1.O=C(O)C(F)(F)F`, the Inhibition in test [1] is recorded as 100%; in test [2], 99%; in test [3], 34%.

Take `Oc1ccc(-c2ccccc2)cc1CN1CCCCCC1`: the figures for the Inhibition in test [1], in test [2] and in test [3] were 95%, 85% and 6%, respectively.

Regarding `CC(C)(C)CC(C)(C)c1ccc(O)c(C(=O)Nc2ccc([N+](=O)[O-])cc2)c1`, the Inhibition is listed as 97% in test [1], 99% in test [2] and 80% in test [3].

Take `O=C(Nc1cccc(CN2CCCN(Cc3ccccc3)CC2)c1)c1cc2ccccc2s1.O=C(O)C(F)(F)F`: the results for the Inhibition in test [1], in test [2] and in test [3] were 87%, 28% and 41%, respectively.

Take `CCC(C)CN1C(=O)C(c2ccccc2)(c2ccccc2)N=C1N.O=CO` (stereo not drawn): the figures for the Inhibition in test [1], in test [2] and in test [3] were 98%, 79% and 11%, respectively.

Consider `COc1ccc(CNC2CCN(C)CC2)cc1-c1ccc(S(=O)(=O)NCC2CCCO2)s1.O=C(O)C(F)(F)F` (stereo not drawn), for which the Inhibition was found to be 95% in test [1], 18% in test [2] and 18% in test [3].

Regarding `NC(=O)c1ccccc1OCC(=O)Nc1cccc(-c2cccc(-c3nc4ccccc4[nH]3)c2)c1`, the Inhibition in test [1] is given as 88%; in test [2], 46%; in test [3] it was 23%.

As for `Cc1ccc(Cn2nc(N3CCNCC3)ccc2=O)cc1NC(=O)Nc1ccc(-c2ccccc2)cc1.O=C(O)C(F)(F)F`, the Inhibition in test [1] worked out at 94%; in test [2], 20%; in test [3], 46%.

In the case of `Cc1ccccc1N1CCN(c2ccc(C(=O)Nc3ccccc3)cn2)CC1.O=C(O)C(F)(F)F`, the Inhibition in test [1] was 95%; in test [2] it was 69%; in test [3], 44%.

For `CN1CCN(CCCN(Cc2ccc(-c3ccc(CNCCc4ccccc4)cc3)cc2)C(=O)c2cccs2)CC1.O=C(O)C(F)(F)F`, the figures for the Inhibition in test [1], in test [2] and in test [3] were 98%, 78% and 32%, respectively.

Consider `Cc1cccc2nc(-c3cccc(-c4ccc(NC(=O)NC(C)C)cc4)c3)[nH]c12`, for which the results for the Inhibition in test [1], in test [2] and in test [3] were 98%, 44% and 30%, respectively.

As for `FC(F)(F)c1cccnc1N1CCC(Nc2nc3cc(Cl)ccc3[nH]2)CC1`, the Inhibition in test [1] was found to be 93%; in test [2] it was 39%; in test [3], 32%.

Regarding `COc1ccccc1C1CC(c2ccccc2)=NN1C(=O)c1ccco1` (stereo not drawn), the Inhibition in test [1] came to 97%; in test [2], 95%; in test [3], 12%.

Turning to `COCCn1c(-c2cccc(Cl)c2)nn(-c2ccc([N+](=O)[O-])cc2Cl)c1=S`, the Inhibition is 100% in test [1], 99% in test [2] and 2% in test [3].

On to `CN(C(=O)c1ccccc1)C1c2cc(C#N)ccc2OC(C)(C)C1O` (stereo not drawn), for which the Inhibition is 97% in test [1], 4% in test [2] and 8% in test [3].

For the molecule `Cc1ccc2[nH]c(C)cc(=NN=Cc3cccc(Cl)c3)c2c1`, the Inhibition in test [1] worked out at 100%; in test [2] it was 98%; in test [3] it was 12%.

Take `Cc1cnc(NCCc2ccc(F)cc2)nc1N[C@@H](CC(C)C)C(=O)Nc1ccccc1.O=C(O)C(F)(F)F`: the Inhibition in test [1] was 87%; in test [2] it was 29%; in test [3] it was 19%.

In the case of `CCCC(C)Nc1nc(C)cc(N[C@@H](CC(C)C)C(=O)Nc2ccc(OC)cc2)n1.O=C(O)C(F)(F)F` (stereo partly drawn), the Inhibition is on record as 98% in test [1], 68% in test [2] and 18% in test [3].

Regarding `COc1ccccc1C1CC(c2ccc(C)cc2)=NN1C(=O)c1ccccc1` (stereo not drawn), the Inhibition in test [1] was found to be 98%; in test [2] it was 45%; in test [3] it was 37%.

As for `Br.CCc1cccc(OCCCON2C(=N)N=C(N)NC2(C)C)c1`, the Inhibition in test [1] was 95%; in test [2] it was 94%; in test [3] it was 63%.

On to `CS(=O)(=O)CCNCc1ccc(-c2ccc3c(Nc4ccc(F)cc4Cl)ccnc3c2)o1`, for which the Inhibition in test [1] was found to be 100%; in test [2], 98%; in test [3], 29%.

Consider `CN1CCN(c2cc(-c3ccncc3)nc(-c3cccnc3)n2)CC1`, for which the values for the Inhibition in test [1], in test [2] and in test [3] were 100%, 98% and 13%, respectively.

`CCOc1ccc2c(=NN=Cc3cccc(OC)c3)cc(C)[nH]c2c1`: the Inhibition in test [1] is 97%; in test [2] it was 81%; in test [3], 38%.

With `CCCCN(CCCC)CCOc1cc2c(cc1OC)CCN2C(=O)/C=C/c1ccccc1Cl.Cl`, the Inhibition in test [1] came to 87%; in test [2], 31%; in test [3], 13%.

On to `COC(=O)c1ccc(CC(C)NCC(O)c2ccc(C(O)CNC(C)Cc3ccc(C(=O)OC)cc3)cc2)cc1.O` (stereo not drawn), for which the Inhibition in test [1] was determined as 88%; in test [2], 13%; in test [3], 24%.

For `O=C(Nc1ccccc1)N(Cc1ccccc1-c1cccc(CNCCc2ccccc2)c1)C1CCN(Cc2ccccc2)CC1.O=C(O)C(F)(F)F`, the figures for the Inhibition in test [1], in test [2] and in test [3] were 100%, 59% and 95%, respectively.

Regarding `Cc1cnc(C(=O)Nc2ccc3c(c2)CCCN(Cc2c[nH]c4cnccc24)C3)cn1.O=CO`, the figures for the Inhibition in test [1], in test [2] and in test [3] were 92%, 20% and 0%, respectively.

For the molecule `Cc1cc(Nc2ccccc2)nc(Nc2ccccc2C)n1.Cl`, the Inhibition worked out at 85% in test [1], 27% in test [2] and 8% in test [3].

Consider `CO/C(=C\C=C\c1cc2cc(Cl)c(Cl)cc2[nH]1)C(=O)NCCCCN1CCN(c2ccccc2OC)CC1`, for which the Inhibition in test [1] was found to be 100%; in test [2] it was 96%; in test [3], 55%.

As for `COc1cccc2cc(C(=O)N[C@@H](CC(C)C)C(=O)Nc3cc(F)ccc3Br)oc12`, the Inhibition in test [1] stood at 87%; in test [2] it was 45%; in test [3], 7%.

As to `CCCCN(CCCC)/C(=N/C(=N)Nc1ccc(Cl)cc1)NCCCCCCN/C(=N\C(=N)Nc1ccc(Cl)cc1)N(CCCC)CCCC`, the Inhibition worked out at 81% in test [1], 72% in test [2] and 0% in test [3].
